Inconclusive results are not listed. Where a call stands in place of a potency, no number is given. Calls of active or inactive are those of the source. The call rests on the fitted dose curve; in most records, active means well fitted cell-killing curve with a large enough effect; inconclusive means small, poorly fitted or top-dose-only effect, or effect the other way; inactive means flat fitted curve, though single readings scatter.
Potency means the concentration at half of the fitted maximal effect.

This assay is described as follows: S16 Schwann cell viability assay (CellTiter-Glo assay) (AID 624031). Further: nearly all actives have a fitted effect of over 70% in size. To be noted: S16 rat Schwann cells viability, 24 h; series mostly up to 57.5 µM. The gist of the method: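 Native S16 rat Schwann cells in DMEM/10% FBS without phenol red were incubated overnight, then exposed to compounds for 24 h at 37 °C/5% CO2. Viability was read as ATP luminescence (CellTiter-Glo), normalized to no-cell wells and DMSO (0%).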
On to `CC(=O)N(O)CCCCCNC(=O)CCC(=O)N(O)CCCCCNC(=O)CCC(=O)N(O)CCCCCN`, for which the Potency result was “inactive”.

Turning to `C#C[C@]1(OC(C)=O)CC[C@H]2[C@@H]3CCC4=C[C@@H](OC(C)=O)CC[C@@H]4[C@H]3CC[C@@]21C`, the Potency entry was “inactive”.

Turning to `CCOC(=O)c1cccc(N)c1`, the Potency result was “inactive”.

As for `CN1C(CCl)Nc2cc(Cl)c(S(N)(=O)=O)cc2S1(=O)=O` (centres undefined), the Potency result is “inactive”.

For `CC[N+](CC)(CCNC(=O)C(=O)NCC[N+](CC)(CC)Cc1ccccc1Cl)Cc1ccccc1Cl`, the Potency result is “inactive”.

Regarding `CCCCC(CC)CN=C(N)NC(N)=NCCCCCCN=C(N)NC(N)=NCC(CC)CCCC` (centres undefined), the Potency is 20.3 µM (active).

`CN1CCN(C(c2ccccc2)c2ccccc2)CC1`: the Potency entry was “inactive”.

For `CC(=O)c1ccc2c(c1)N(CCCN1CCC(CCO)CC1)c1ccccc1S2`, the Potency entry is “inactive”.

Take `NCCC(O)(P(=O)(O)O)P(=O)(O)O`: the Potency result was “inactive”.

With `CCCCN1CCCC1C(=O)Nc1c(C)cc(C)cc1C` (centres undefined), the Potency entry is “inactive”.

As for `CCOC(=O)/C=C(C)/C=C/C=C(C)/C=C/c1c(C)cc(OC)c(C)c1C`, the Potency result is “inactive”.

`COc1c2occc2c(OC)c2c(=O)cc(C)oc12`: the Potency entry is “inactive”.

Take `CCC(C(=O)OCCN(CC)CC)c1ccccc1` (centres undefined): the Potency result was “inactive”.

With `COc1ccc(CN2CCN(C(c3ccc(F)cc3)c3ccc(F)cc3)CC2)c(OC)c1OC`, the Potency was 28.7 µM (active).

As for `Cc1c(C)n(CCN(C)C)c2ccc(C(=O)OCCN(C)C)cc12`, the Potency entry was “inactive”.

Turning to `OCc1ccccc1O`, the Potency entry was “inactive”.

As to `Cc1c(F)c(N2CCNC(C)C2)cc2c1c(=O)c(C(=O)O)cn2C1CC1` (centres undefined), the Potency entry is “inactive”.

On to `Cc1cc(O)c(C(C)C)cc1Cl`, for which the Potency result was “inactive”.

`CCn1cc(C(=O)O)c(=O)c2cnc(N3CCCC3)nc21`: the Potency result is “inactive”.

Take `NC(CO)(CO)CO`: the Potency result was “inactive”.

Regarding `CN=C(NC#N)NCCSCc1csc(N=C(N)N)n1`, the Potency result was “inactive”.

`CCCCOc1cc(C(=O)NCCN(CC)CC)c2ccccc2n1`: the Potency entry was “inactive”.

Consider `O=C(O)CNC(=O)c1ccccc1`, for which the Potency entry is “inactive”.

Regarding `Cc1cccn2c(=O)c(-c3nnn[nH]3)cnc12`, the Potency entry was “inactive”.

In the case of `Nc1ccc(C(=O)Nc2ccccc2N)cc1`, the Potency entry is “inactive”.

Regarding `Cc1c(C(N)=O)cc([N+](=O)[O-])cc1[N+](=O)[O-]`, the Potency entry is “inactive”.

`COc1cc(-c2ccc(=O)[nH]n2)ccc1OC(F)F`: the Potency entry was “inactive”.

As to `CCCCOc1ccc(C(=O)CCN2CCCCC2)cc1`, the Potency result is “inactive”.

For the compound `CCCCCCCCCCCCCCNCCO`, the Potency result was “inactive”.

On to `COC(=O)[C@@H]1CC2=CC(=O)CC[C@]2(C)[C@@]23O[C@@H]2C[C@@]2(C)[C@@H](CC[C@@]24CCC(=O)O4)[C@H]13`, for which the Potency entry was “inactive”.

Take `c1ccc(CNCCNCc2ccccc2)cc1`: the Potency result was “inactive”.

`CCOc1ccc(NC(=O)CC(C)O)cc1` (centres undefined): the Potency entry is “inactive”.

For the compound `OC(CCN1CCCCC1)(c1ccccc1)c1ccccc1`, the Potency result is “inactive”.

For `NCCc1ccn[nH]1`, the Potency entry is “inactive”.

As for `CCN(CC)CCNC(=O)COc1ccc(Cl)cc1`, the Potency result is “inactive”.

As to `O=C(CCN1CCC(c2ccccc2)C1)c1ccc2c(c1)OCCO2` (centres undefined), the Potency is 28.7 µM (active).

Turning to `Cc1c(N(C)CS(=O)(=O)O)c(=O)n(-c2ccccc2)n1C`, the Potency result is “inactive”.

Turning to `O=C(COc1ccc(Cl)cc1)N1CCN(Cc2ccc3c(c2)OCO3)CC1`, the Potency result was “inactive”.

Take `CCN1CCN(c2cc3c(cc2F)c(=O)c(C(=O)O)cn3C2CC2)CC1`: the Potency entry is “inactive”.
